For 52 compounds, EC50 results are on record in PubChem BioAssay AID434947 (Broad Institute, 2010).

Structures are written as SMILES. Screen size: about 2,200 compounds; about 15 (0.7%) were called active. This excerpt belongs to a sample that is enriched for actives. Unmarked numbers belong to inactive results.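 How the source made its calls: active means fitted half-maximal concentration for loss of luminescence signal no more than a set limit of log units above the top tested concentration; inconclusive means flat fit with 30 to 70% signal loss, or invalid fit; inactive means half-maximal concentration above that set limit.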

A short description of the assay: ADP-Glo luciferase signal interference – biochemical, luminescence, cell-free, homogeneous, artefact control for GSK3beta inhibitor project, dose response (AID 434947).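 Further: kinase-free counter screen of ADP-Glo detection reagents for GSK3beta hits.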 Conditions: Cell-free ADP-Glo reagents, 5 uM ADP. Background: In ADP-Glo the light output rises with the ADP produced.
Usually EC50 stands for the concentration that produces a half-maximal response. For `N#CCCn1cc(/C=N/O)c(-c2cccc([N+](=O)[O-])c2)n1`, the EC50 was greater than 30 µM.
Next, `Cc1ccc(NC(=O)CSCc2ccc(F)cc2)cc1`: greater than 30 µM.
As for `CCOC(=O)CCCSc1nnc(CCCCCN2C(=O)c3cccc4cccc(c34)C2=O)o1`, the EC50 is greater than 30 µM.
For `CCOC(=O)c1nnn(CC(=O)Nc2cccc(OC)c2)c1C(=O)OCC` the value was greater than 30 µM.
With `O=c1c2ccccc2cnn1-c1nc2ccccc2[nH]1`, the EC50 was 25.9 µM (active).
For the compound `CN(C)Cc1c(O)ccc2c(=O)c(-c3ccccc3)c(C(F)(F)F)oc12`, the EC50 was greater than 30 µM.
Next, `COc1cccc(C(=O)CSc2nccn2C)c1`: greater than 30 µM; `O=C(/C=C/c1ccc2ccccc2c1)c1ccoc1`: greater than 30 µM.
In the case of `Cc1csc(SCC(=O)Nc2ccc(Cl)cn2)n1`, the EC50 was greater than 30 µM.
On to `Cc1ccnc(SCCn2c(N3CCOCC3)nc3c2c(=O)[nH]c(=O)n3C)n1`, for which the EC50 is greater than 30 µM.
Next, `COCCOc1ccc(C(F)(F)F)cc1NC(=O)COC(=O)c1cc[n+]([O-])cc1`: greater than 30 µM; `Nc1nc(NCCc2ccccc2)nc(NCCO)c1[N+](=O)[O-]`: greater than 30 µM.
For `O=[N+]([O-])c1cc(/C=N/O)ccc1N1CCCC1` the value was greater than 30 µM; for `O=C(Nc1ccnn1C1CCN(Cc2cccc(OCCO)c2)CC1)C1CCCC1`, greater than 30 µM; for `CCOC(=O)COC(=O)c1ccc(O)cc1`, greater than 30 µM.
Next, `CN(C)CCCNc1ccc(-c2cc(Nc3cccc(Cl)c3)ncn2)cn1`: greater than 30 µM; `COc1cc(SC)ccc1C(=O)OCC(=O)NCCNC(=O)COC(=O)c1ccc(SC)cc1OC`: greater than 30 µM.
Consider `Cc1ccc(-c2nn(-c3ccccc3)cc2/C=N/NS(=O)(=O)c2ccccc2)cc1`, for which the EC50 was greater than 30 µM.
Next, `NC(=O)C1CCN(c2nc3c(S(=O)(=O)c4ccccc4)nnn3c3ccccc23)CC1`: greater than 30 µM.
For the compound `Cc1ccc(Sc2ccc(/C=N/O)cc2[N+](=O)[O-])cc1`, the EC50 was greater than 30 µM.
As to `COc1ccc(/C=C2/Sc3ccc(C(=O)NCCN4CCCCCC4)cc3NC2=O)cc1`, the EC50 was greater than 30 µM.
Take `Cc1ccc(S(=O)(=O)NNC(=O)c2cccc(O)c2)cc1`: the EC50 is greater than 30 µM.
For `CS(=O)(=O)N(CCc1ccccc1)CC(=O)N1CCN(c2ccccc2F)CC1` the value was greater than 30 µM; for `COc1ccc(-c2nn(-c3ccccc3)cc2/C=N/O)cc1OC`, greater than 30 µM; for `COc1ccc2occ(C(=O)c3cccs3)c2c1`, greater than 30 µM.
For `Cc1nn(-c2ccccn2)c2c1C(c1ccsc1)C1=C(CCCC1=O)N2` (configuration not stated) the value was greater than 30 µM; for `CCOC(=O)c1nnn(-c2nonc2N)c1CN(CC)CC`, greater than 30 µM.
Next, `COc1cccc(C(=O)NCC(=O)N/N=C(C)\C=C\c2ccccc2)c1`: greater than 30 µM; `CCc1nnc(NC(=O)c2cc(-c3ccccc3)nn2-c2ccccc2)s1`: greater than 30 µM.
Take `NC1=NC(=Nc2ccccc2)c2ccccc21`: the EC50 is greater than 30 µM.
Consider `COc1ccc(C(=O)c2ccsc2N)cc1`, for which the EC50 was greater than 30 µM.
Next, `COc1ccc(C(=O)O/N=C(/C)c2cccs2)cc1`: 16.2 µM (active).
For `CC(C(=O)NCc1ccco1)n1cc([N+](=O)[O-])cn1` (configuration not stated), the EC50 is greater than 30 µM.
For the compound `COc1cc(C2OCC3C(c4cc(OC)c(OC)c(OC)c4)OCC23)cc(OC)c1OC` (configuration not stated), the EC50 is greater than 30 µM.
Next, `O=C(NCC(c1ccco1)N1CCc2ccccc21)c1c(F)cccc1F` (configuration not stated): greater than 30 µM.
For `COc1ccc(-c2nn(-c3ccccc3)cc2CO)cc1OC` the value was greater than 30 µM; for `CCCC(=O)Nc1nn(CC(C)C)c2nc3cc(C)ccc3cc12`, greater than 30 µM.
For `COc1cccc(C(=O)Nc2ccc(C(=O)NCC(C)C)cc2)c1` the value was greater than 30 µM; for `CC(C)c1ccc(NC2=CC(=O)CC(C)(C)C2)cc1`, greater than 30 µM.
Regarding `COC(CNC(=O)CCc1c(C)nc2c(c(C)nn2-c2ccc(C)cc2)c1C)OC`, the EC50 was greater than 30 µM.
For `Cc1cccc(OCc2nnc(SCC(=O)Nc3sc(C)c(C)c3C#N)n2C)c1`, the EC50 is greater than 30 µM.
For `O=C1CC(c2ccc(O)c(O)c2)Oc2cc(O)cc(O)c21` (configuration not stated) the value was greater than 30 µM; for `CSc1nc(NCCCN(C)C)c2c3c(sc2n1)CN(C)CC3`, greater than 30 µM; for `CSc1nc(N)c2c3c(sc2n1)CN(C)CC3`, greater than 30 µM.
For the compound `CC(C)CCSc1nnc(N)s1`, the EC50 was greater than 30 µM.
`COc1ccc(-c2nn(-c3ccccc3)cc2/C=C(\C#N)S(=O)(=O)c2ccccc2)cc1OC`: the EC50 was greater than 30 µM.
For the compound `COc1cccc(/C=N/Nc2cc(Cl)nc(C)n2)c1O`, the EC50 is greater than 30 µM.
For `Cc1ccc(S(=O)(=O)NCC2COc3ccccc3O2)cc1` (configuration not stated) the value was greater than 30 µM.
For `Cn1c(SCC(=O)NC2CCCCC2)nnc1-c1ccccn1` the value was greater than 30 µM; for `COc1ccc(OC)c(C(O)c2coc3ccc(O)c(CN(C)C)c23)c1` (configuration not stated), greater than 30 µM.
On to `COc1ccc(-c2cc(C(F)(F)F)nc(SCCC(=O)N3CCOCC3)n2)cc1`, for which the EC50 is greater than 30 µM.
`CCOC(=O)c1nnn(-c2nonc2N)c1CSc1ccc(C)cc1`: the EC50 was greater than 30 µM.
